# Reference: the supplement of paper PMC4206461
# Test system: Pseudomonas aeruginosa PA14 dppA1-A5 penta mutant + pBBR5.DppA1 (PA14_58350)
# Test: respiration area under curve with compound as sole nitrogen source, 24 h (OmniLog AUC (arbitrary units)); higher = more respiration / better utilisation as nitrogen source, active = 2000 or more
# Conditions: plate: PM8
# Method: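 Biolog Phenotype MicroArray plates PM6-PM8: each di/tripeptide is the sole nitrogen source. Tetrazolium reduction was read in the OmniLog for 24 h at 37°C and summarised as area under the respiration curve (arbitrary units). Values below 2000 count as no respiration. Strain is the SBP penta mutant complemented with DppA1 on a plasmid under its native promoter. Lys/His/Cys peptides are excluded.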
row,SMILES,respiration area under curve
1,N[C@@H](Cc1ccc(O)cc1)C(=O)NCC(=O)NCC(=O)O,9440 (active)
